About 83,000 compounds went through this panel and 20% of them were active in at least one assay; those are over-represented in the sample as a whole.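 Method: cells in 96-well plates; compound added at one concentration; 48 h incubation; percent growth measured; values under 10 scored active.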 A number with no mark means an inactive call. Activity calls are given as the source filed them.
Tested on: UO-31 renal
Experiment: NCI-60 one-dose screen, 48 h (100 = growth as untreated, 0 = no growth, -100 = all killed)
Conditions: 10 µM unless noted

First: COc1ccc(C2CC(c3ccc(Nc4ccnc5cc(Cl)ccc45)cc3)=NN2c2ccccc2)cc1 (configuration not stated)
Second: COc1cc(C2CC(c3cccc(Nc4ccnc5cc(Cl)ccc45)c3)=NN2c2ccccc2)cc(OC)c1OC (configuration not stated)
The growth of the first is higher: 93.9% for the first, 38% for the second.

Compared with `CCCCc1n(Cc2ccc3ccccc3n2)cc[n+]1Cc1ccc2ccccc2n1`, `CCCc1n(Cc2ccc3ccccc3n2)cc[n+]1Cc1ccc2ccccc2n1` is higher in growth: 83.5% for the first, 86.5% for the second.

Going from `O=C(/C=C/c1cn(-c2ccccc2)nc1-c1cccc(Nc2ccnc3cc(Cl)ccc23)c1)c1ccc2c(c1)OCO2` to `O=C(CCc1nc2sc3c(c2c(=O)[nH]1)CCC3)NCc1cn(-c2ccccc2)nc1-c1ccccc1`, the growth rises from 84.8% to 98.5%.

Compared with `NC(=O)c1noc(C(=O)c2ccccc2)c1N`, `Nc1nc(N)c2c(n1)NC(c1sc(Cl)nc1Cl)CC(c1ccccc1)=N2` (configuration not stated) is lower in growth: 90.2% for the first, 46.6% for the second.

Going from `COc1ccc(/C=C(/C(=O)N2CCN(c3ccccc3)CC2)c2cc(OC)c(OC)c(OC)c2)cc1O` to `COc1ccc(/C(=C\c2cc(OC)c(OC)c(OC)c2)C(=O)N2CCNCC2)cc1`, the growth rises from 45.6% to 83.4%.

First: Fc1ccc(-c2ccnc3nc(-c4ccncc4)nn23)cc1
Second: Nc1ncnc2c1N=C(c1ccc(F)cc1)CC(c1sc(Cl)nc1Cl)N2 (configuration not stated)
The growth of the first is higher: 84.5% for the first, 63.2% for the second.

Going from `O=C1CC2(O)CSc3nc(=O)cc(n32)N1` (configuration not stated) to `O=c1[nH]cnc2nc[nH]c12`, the growth rises from 82.7% to 94.2%.

Going from `CCOC(=O)C1=C(C)NC(SCc2nnc(-c3ccc(Cl)cc3)o2)=NC1c1ccc(Br)cc1` (configuration not stated) to `CCOC(=O)C1=C(C)NC(SCc2nnc(-c3ccc(Cl)cc3)o2)=NC1c1ccc(Cl)cc1` (configuration not stated), the growth falls from 52.6% to 48.7%.

First: O=C1/C(=C\c2cccn2Cc2ccc(Cl)cc2)c2ccccc2N1c1c(Cl)cccc1Cl
Second: O=C1/C(=C\c2cccn2C(=O)c2ccccc2)c2ccccc2N1c1c(Cl)cccc1Cl
The growth of the first is lower: 63% for the first, 66.8% for the second.

Going from `CCOC(CN1CCN(CC(C)C(=O)c2ccccc2)CC1)c1ccccc1` (configuration not stated) to `COc1ccc(-c2nc(-c3ccccc3OCc3ccccc3OC)nc(C)c2C(C)=O)cc1`, the growth falls from 89% to 64.3%.

Compared with `[Ag].[Ag].[NH-]S(=O)(=O)c1ccc(N=Nc2cc(N=Nc3ccc(S([NH-])(=O)=O)cc3)c3c(NC(=O)C(Cl)Cl)cccc3c2OC(=O)C(Cl)Cl)cc1.[c-]1nccs1.[c-]1nccs1`, `CN(C)CCOc1nc2c3ccncc3cc(-c3cccc(Cl)c3)c2c2cnccc12` is lower in growth: 69.4% for the first, 14.9% for the second.

First: CCCCCCCCCCCCCCCc1cc(O)ccc1[N+](=O)[O-]
Second: CCN(CC)C(Cl)=Nc1ccc(Cl)cc1
The growth of the first is lower: 58.6% for the first, 87.8% for the second.

Going from `Nc1nc2c(c3ncccc13)C(c1ccccc1)Cc1ncccc1-2` (configuration not stated) to `Cc1cc(C)c2c(n1)sc1c(Nc3ccc(OCc4ccccc4)cc3)ncnc12`, the growth rises from 61.1% to 85.1%.

First: Cc1ccc(C2CC(c3cccs3)=NN2c2ccc(S(N)(=O)=O)cc2)s1 (configuration not stated)
Second: Brc1ccccc1Cn1c(-c2cncs2)nc2ccccc21
The growth of the first is higher: 75.8% for the first, 44.9% for the second.

First: C=CCn1c(C)nc2cc(Nc3nc(N4CCCC4)nc4nc[nH]c34)ccc21
Second: Cc1nc2ccc(Nc3nc(N4CCOCC4)nc(N4CCN(C)CC4)n3)cc2n1Cc1ccccc1
The growth of the first is lower: 61.2% for the first, 62.7% for the second.

Going from `CCSc1ccc([C@@H]2[C@@H](O)C(=O)N2c2cc(OC)c(OC)c(OC)c2)cc1` to `COc1ccc(Nc2ncnc3c2sc2nc(C)cc(C)c23)cc1`, the growth rises from 50.5% to 91.5%.

Going from `CC(=O)c1c(C)nc(-c2cc(C)cc(Cl)c2)nc1-c1cccc(Oc2ccccc2)c1` to `CC(C)(C)c1ccc(Cn2c(-c3nonc3N)nc3ccccc32)cc1`, the growth falls from 85.2% to 51.4%.

For `Cc1cc(C)c2c(NC(=O)Nc3ccc(Cl)c(Cl)c3)n[nH]c2n1`, the growth was 90.2%.

For `COc1ccc2[nH]c(C(=O)OCc3ccc4cccc(O)c4n3)cc2c1`, the growth was -100% (active).
With `N#Cc1c(N)n(C2OC(CO)C(O)C2O)c2ncnc(N)c12` (configuration not stated) the growth was -42.1% (active).
For `CCOc1cccc(/C=N/NC(=O)c2ccc(Nc3ccnc(C(F)(F)F)c3)cc2)c1O`, the growth was -11% (active).

Tested on: TK-10 renal
Experiment: as above
Conditions: 10 µM unless noted

First: COc1ccc(C2CC(c3ccc(Nc4ccnc5cc(Cl)ccc45)cc3)=NN2c2ccccc2)cc1 (configuration not stated)
Second: COc1cc(C2CC(c3cccc(Nc4ccnc5cc(Cl)ccc45)c3)=NN2c2ccccc2)cc(OC)c1OC (configuration not stated)
The growth of the first is higher: 109% for the first, 75.4% for the second.

First: CCCCc1n(Cc2ccc3ccccc3n2)cc[n+]1Cc1ccc2ccccc2n1
Second: CCCc1n(Cc2ccc3ccccc3n2)cc[n+]1Cc1ccc2ccccc2n1
The growth of the first is lower: 27.6% for the first, 62.1% for the second.

Going from `O=C(/C=C/c1cn(-c2ccccc2)nc1-c1cccc(Nc2ccnc3cc(Cl)ccc23)c1)c1ccc2c(c1)OCO2` to `O=C(CCc1nc2sc3c(c2c(=O)[nH]1)CCC3)NCc1cn(-c2ccccc2)nc1-c1ccccc1`, the growth falls from 123% to 89.4%.

Compared with `NC(=O)c1noc(C(=O)c2ccccc2)c1N`, `Nc1nc(N)c2c(n1)NC(c1sc(Cl)nc1Cl)CC(c1ccccc1)=N2` (configuration not stated) is lower in growth: 92.5% for the first, 70.8% for the second.

Compared with `COc1ccc(/C=C(/C(=O)N2CCN(c3ccccc3)CC2)c2cc(OC)c(OC)c(OC)c2)cc1O`, `COc1ccc(/C(=C\c2cc(OC)c(OC)c(OC)c2)C(=O)N2CCNCC2)cc1` is higher in growth: 64% for the first, 94.6% for the second.

Compared with `Fc1ccc(-c2ccnc3nc(-c4ccncc4)nn23)cc1`, `Nc1ncnc2c1N=C(c1ccc(F)cc1)CC(c1sc(Cl)nc1Cl)N2` (configuration not stated) is lower in growth: 96.6% for the first, 93.2% for the second.

First: O=C1CC2(O)CSc3nc(=O)cc(n32)N1 (configuration not stated)
Second: O=c1[nH]cnc2nc[nH]c12
The growth of the first is lower: 106% for the first, 115% for the second.

Compared with `CCOC(=O)C1=C(C)NC(SCc2nnc(-c3ccc(Cl)cc3)o2)=NC1c1ccc(Br)cc1` (configuration not stated), `CCOC(=O)C1=C(C)NC(SCc2nnc(-c3ccc(Cl)cc3)o2)=NC1c1ccc(Cl)cc1` (configuration not stated) is lower in growth: 79.9% for the first, 77.5% for the second.

Compared with `CN(C)CCOc1nc2c3cccnc3cc(-c3cccc(Cl)c3)c2c2ncccc12`, `CN(C)CCOc1nc2c3ccncc3cc(-c3cccc(Cl)c3)c2c2cnccc12` is higher in growth: 28.5% for the first, 30.7% for the second.

Compared with `O=C1/C(=C\c2cccn2Cc2ccc(Cl)cc2)c2ccccc2N1c1c(Cl)cccc1Cl`, `O=C1/C(=C\c2cccn2C(=O)c2ccccc2)c2ccccc2N1c1c(Cl)cccc1Cl` is lower in growth: 87.6% for the first, 86.4% for the second.

Compared with `CCOC(CN1CCN(CC(C)C(=O)c2ccccc2)CC1)c1ccccc1` (configuration not stated), `COc1ccc(-c2nc(-c3ccccc3OCc3ccccc3OC)nc(C)c2C(C)=O)cc1` is lower in growth: 115% for the first, 103% for the second.

First: [Ag].[Ag].[NH-]S(=O)(=O)c1ccc(N=Nc2cc(N=Nc3ccc(S([NH-])(=O)=O)cc3)c3c(NC(=O)C(Cl)Cl)cccc3c2OC(=O)C(Cl)Cl)cc1.[c-]1nccs1.[c-]1nccs1
Second: CCOc1cccc(/C=N/NC(=O)c2ccc(Nc3ccnc(C(F)(F)F)c3)cc2)c1O
The growth of the first is higher: 108% for the first, 28.4% for the second.

First: CCCCCCCCCCCCCCCc1cc(O)ccc1[N+](=O)[O-]
Second: CCN(CC)C(Cl)=Nc1ccc(Cl)cc1
The growth of the first is higher: 112% for the first, 101% for the second.

Going from `Nc1nc2c(c3ncccc13)C(c1ccccc1)Cc1ncccc1-2` (configuration not stated) to `Cc1cc(C)c2c(n1)sc1c(Nc3ccc(OCc4ccccc4)cc3)ncnc12`, the growth rises from 89.9% to 92.4%.

Compared with `Cc1ccc(C2CC(c3cccs3)=NN2c2ccc(S(N)(=O)=O)cc2)s1` (configuration not stated), `Brc1ccccc1Cn1c(-c2cncs2)nc2ccccc21` is lower in growth: 94.8% for the first, 82.6% for the second.

Going from `C=CCn1c(C)nc2cc(Nc3nc(N4CCCC4)nc4nc[nH]c34)ccc21` to `Cc1nc2ccc(Nc3nc(N4CCOCC4)nc(N4CCN(C)CC4)n3)cc2n1Cc1ccccc1`, the growth rises from 11.8% to 87.2%.

Going from `CCSc1ccc([C@@H]2[C@@H](O)C(=O)N2c2cc(OC)c(OC)c(OC)c2)cc1` to `COc1ccc(Nc2ncnc3c2sc2nc(C)cc(C)c23)cc1`, the growth rises from 77.2% to 115%.

First: CC(=O)c1c(C)nc(-c2cc(C)cc(Cl)c2)nc1-c1cccc(Oc2ccccc2)c1
Second: CC(C)(C)c1ccc(Cn2c(-c3nonc3N)nc3ccccc32)cc1
The growth of the first is higher: 93.6% for the first, 81.9% for the second.

In the case of `Cc1cc(C)c2c(NC(=O)Nc3ccc(Cl)c(Cl)c3)n[nH]c2n1`, the growth is reported as 112%.

In the case of `COc1ccc2[nH]c(C(=O)OCc3ccc4cccc(O)c4n3)cc2c1`, the growth is reported as -89.2% (active).
In the case of `N#Cc1c(N)n(C2OC(CO)C(O)C2O)c2ncnc(N)c12` (configuration not stated), the growth is reported as -9.6% (active).

Reference: PubChem BioAssay (NCI)
